A selection: hits, their analogues and other compounds. The true share with any hit is near 19%.
DT40 TDP1 no CPT = qHTS for Inhibitors of human tyrosyl-DNA phosphodiesterase 1 (TDP1): qHTS in cells in absence of CPT; AID 686978, 2013; Potency, µM (highest dose often 46.2 µM), without a hit: top-dose activity change, negative = growth inhibition, most hits filed as inhibitors; DT40 Tdp1-/- hTDP1 cells, no CPT, ATP luminescence, 48 h; 15% of 420,000 active; further: potency means the concentration at half of the fitted maximal effect; nearly all actives have a fitted effect of over 55% in size
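Growth of hTDP1-complemented DT40 Tdp1-knockout cells is measured by ATP luminescence after at least 48 hr compound exposure at 37 °C, with DMSO substituting for the 20 nM CPT used in the parallel screen.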
DT40 TDP1 CPT = growth inhibition of DT40 Tdp1-/-;hTDP1 cells with camptothecin (screen for TDP1 inhibitors); chicken DT40 Tdp1-/-;hTDP1 cells + 20 nM CPT, ATP luminescence, 48 h; Potency, µM (top dose mostly 46.2 µM), without a hit: at the top dose activity change, negative = growth inhibition, usual class: inhibitors; 12% of 420,000 active; AID 686979; further: potency means the concentration at half of the fitted maximal effect; nearly all actives have a fitted effect of over 55% in size
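Chicken DT40 Tdp1-/- cells complemented with human TDP1, 400 cells/well, exposed to compounds plus 20 nM camptothecin for at least 48 h at 37 C; viability read as ATP content by CellTiter-Glo luminescence.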
HT1080NT lethal = kills 2HG-producing HT-1080-NT fibrosarcoma cells | HT-1080-NT fibrosarcoma viability, CellTiter-Glo ATP luminescence, 48 h | Potency, µM (doses to about 46.1 µM), inactives show at the highest dose activity, negative = less viability, actives largely listed as cytotoxic | 1.6% of 360,000 active | AID 686970;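 further: NT is the 2HG producing partner of a matched IDH1 knockdown line; potency means the concentration at half of the fitted maximal effect; 0% = DMSO-treated cells and -100% = media-only wells without cells; nearly all actives have a fitted effect of over 55% in size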
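Viability by CellTiter-Glo luminescence after 48 h compound exposure at 37C of HT-1080-NT cells (750/well, RPMI, 5% FBS). % activity scaled between DMSO wells and medium-only wells, then curve-fitted and categorized by curve class.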
HT1080 IDH1KD tx = kills HT-1080 cells with IDH1 knockdown; HT-1080 IDH1 knockdown viability, ATP luminescence, 48 h; Potency, µM (doses to about 46.1 µM), for the others: at the highest dose activity, negative = toxicity, actives largely listed as cytotoxic; 2% of 360,000 active;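 further: potency means the concentration at half of the fitted maximal effect; 0% = DMSO wells and -100% = cell-free medium wells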
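HT-1080-IDH1KD cells (IDH1 knocked down), 750/well in RPMI with 5% FBS, treated with compound 48 h at 37 degrees C. Viability by CellTiter-Glo luminescence, normalised to DMSO and no-cell wells; concentration-response curves classed.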
IL1B secr inh = blocks inflammasome-driven IL-1 beta release; 4.7% of 360,000 active; THP-1 LPS/ATP IL-1B secretion, AlphaLISA, 16 h; stronger effect = lower value; activity change, % at 57.5 µM; in the data active means activity change below about -50%; inconclusive means mostly about -30% to -49%
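Secreted IL-1B measured by AlphaLISA bead assay after 16 h compound exposure of THP-1 cells; compounds (final up to 57.5 uM) added 1 h before LPS (250 ng/mL) and ATP (1.25 mM) stimulation; lower signal means less secretion.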
Starred values were filed as active, the others as inactive; i = inactive; u = inconclusive; x = no result shown; [ ] = dose if it differs, or a comment. Unless noted, the call rests on the fitted dose curve; in most records, active means well fitted curve in the direction sought with a large enough effect; inconclusive means small, poorly fitted or top-dose-only effect, or another doubt; inactive means no such curve, though single readings can be large; an effect the other way counts as inactive or inconclusive. Unless noted, on the % scale 0 is the no-effect control and ±100 the full control effect.

SMILES | DT40 TDP1 no CPT | DT40 TDP1 CPT | HT1080NT lethal | HT1080 IDH1KD tx | IL1B secr inh
CCCCOc1ccc(C(=O)NCC(=O)NCCOc2ccccc2)cc1 | -25% | 1% | 2% | -3% | 2
O=C(Nc1ccc(F)cc1F)NC1CCN(Cc2c(F)cccc2Cl)CC1 | 21µM* | u | -1% | u | x
O=C(COc1ccccc1[N+](=O)[O-])Nc1cccc(S(=O)(=O)N2CCCC2)c1 | 21µM* | 23µM* | 8% | 8% | -1
CCc1noc(C)c1C(=O)Nc1ccc(S(=O)(=O)N2CCC(C)CC2)cc1 | u | u | 6% | 5% | u
O=C(NCCCN1CCCC1)c1ccc2c(Cl)c3c(nc2c1)CCCC3 | 15µM* | u | 18µM* | 23µM* | x
CCc1ccccc1N(C(=O)c1snc(C(N)=O)c1N)C(C(=O)NCC1CCCO1)c1ccc(C)o1 (stereo unspecified) | 10µM* | 12µM* | -15% | -19% | -9
COc1ccc(NS(=O)(=O)c2cccc(C(=O)NCC(c3ccccc3)N(C)C)c2)cc1 (stereo unspecified) | -21% | u | 0% | 2% | -3
CCCN1CCC(NC(=O)c2cccc(Oc3ccccc3)c2)CC1 | 23µM* | u | -3% | -1% | i
CC(C)(c1ccccc1)c1ccc(OCCCNCCO)cc1 | 21µM* | u | u | 18µM* | u
Cc1sc2ncnc(N3CCC(C(=O)N(C)CC(=O)Nc4ccccc4Br)CC3)c2c1C | u | u | -2% | -19% | u
CC1(C)CC(=O)c2sc(NS(=O)(=O)c3ccc(F)cc3)nc2C1 | 0% | 0% | 1% | 13% | 3
CCN1CCN(C(=O)c2cc3nc(-c4ccccc4)cc(C(F)(F)F)n3n2)CC1 | -6% | -18% | -2% | 0% | -15
Cc1ccc(Cc2c(-c3ccc(Cl)cc3)nc3cc(C)c(Br)c(C)n23)cc1 | -14% | u | -6% | -6% | 0
O=C1CSC(c2c(F)cccc2Cl)N1c1cccc(F)c1 (stereo unspecified) | -17% | u | -1% | 0% | -18
O=C(Cc1ccccc1)NCC(=O)OCC(=O)c1ccc(F)cc1 | 11% | -2% | 0% | 15% | -9
CC(C)[C@H](NC(=O)c1ccc(Cl)cc1)C(=O)OCC(=O)N1CCN(c2ccccc2)CC1 | 21µM* | u | -8% | 3% | -18
S=C(NCc1ccccc1)N1CCn2cccc2C1c1cccnc1 (stereo unspecified) | -1% | 6% | -16% | -14% | 16
C=CCOC(=O)C1=C[C@@H](c2cn(C(C)=O)c3ccccc23)C[C@@H](OCc2ccc(CO)cc2)O1 | u | u | -4% | -14% | 13
COc1cc(C(=O)Sc2ccc(Cl)cc2)cc(OC)c1OC | 12µM* | 13µM* | u | u | u
C[C@H]1CN([C@@H](C)CO)C(=O)c2cc(NC(=O)C3CCCCC3)ccc2O[C@H]1CN(C)S(=O)(=O)c1ccccc1 | u | 21µM* | 1% | 5% | -6
Cc1ccc2[nH]c(CN3CCN(C)C(CCO)C3)c(C)c2c1 (stereo unspecified) | 24% | -14% | -22% | -17% | 5
COc1ccc(Nc2cc(C)c3c(O)cccc3n2)cc1 | 10µM* | 21µM* | u | u | u
COc1ccc(CNCC(O)(c2ccccc2)c2ccc(Cl)cc2)cc1 (stereo unspecified) | 21µM* | u | u | -26% | 0
